In ChEMBL document CHEMBL4513216, “Probing the Open Global Health Chemical Diversity Library for Multistage-Active Starting Points for Next-Generation Antimalarials” (ACS Infect Dis, 2020):
The whole screen tested about 65,000 compounds, of which about 2,100 (3.2%) showed an effect of 50% or more. The median lay at about -52%. This excerpt belongs to a sample that is enriched for strong results.

Each compound was assayed on Plasmodium falciparum (assay: Screen against P. falciparum Asexual Blood Stage (ABS), at 5uM). Conditions: tested at 5 uM.
Assay type: functional, Dd2

SMILES	INHIBITION
c1cnc(N2CCCC(c3cncc(-n4ccnc4)n3)C2)nc1 (configuration not stated)	-20.6%
COCCN1CCC2(CC1)COc1ccccc1S(=O)(=O)N(C)C2	-7.6%
Clc1cccc(N2CCC(NCc3cc[nH]n3)C2)c1 (configuration not stated)	-39.8%
COc1cc(CNCC(O)c2ccccc2)cc2c1OCO2 (configuration not stated)	61.1%
CCCOC1CCCN(c2ccnc(C(=O)NCc3ccco3)c2)C1 (configuration not stated)	64.2%
COCCN1CCCC2(CCN(c3ccsc3)C2=O)C1 (configuration not stated)	16%
Cc1cccn2cc(CNCc3cccc4c3OCCCO4)nc12	53.7%
CC(C)NC(=O)C1CN(C(=O)NCc2ccccc2)CC12CCOCC2 (configuration not stated)	-153%
Cc1noc(CNC(=O)CN(C)c2nc3c(C)ccc(C)c3s2)n1	-71.5%
CC(C)(C)[S+]([O-])CCNC(=O)c1ccc(Cl)c2cccnc12 (configuration not stated)	-46.8%
CC(=O)N1CC[C@H](c2nc3cc(F)ccc3o2)C1	-105%
CC(C)(C)n1nnnc1CN(CCc1ccccc1)Cc1ccccc1	20.2%
Cc1nc2ccccc2nc1CN1CCCC1Cn1cncn1 (configuration not stated)	62.3%
Cc1cccc(N2CC3(CCN(Cc4nccn4C)C3)CC2=O)c1 (configuration not stated)	-54.9%
Cc1noc(-c2ccnc(Oc3ccccc3CN3CCCCC3)c2)n1	-36.8%
O=c1cc(C2CCNCC2)nc(Cc2cccc(Cl)c2)[nH]1	-25.9%
CCn1nc2c(cc1=O)CN(Cc1nc(CCOC)no1)CC2	-151%
COCCNC(=O)[C@H]1C[C@@H]2CCN(Cc3nccs3)C[C@H]2O1	-127%
CC(C)NC(=O)CCNC(=O)CCc1cc(Cl)cs1	-9.13%
COCCN(C(=O)c1ccccn1)c1nc2c(s1)CCc1c-2cnn1C	6.99%
CC(C)Nc1nc2c(cc1C(=O)NCC1CC1)CCN(CC1CC1)CC2	-7.32%
Cc1cc(C)n(CC(C)NC(=O)C2(c3ccc(F)cc3)CC2)n1 (configuration not stated)	-44.3%
Cc1cccc(CN2CCc3nnc(CN(C)C)n3CC2)n1	-108%
CC(C)COCCC(=O)NCc1cn2cc(Br)ccc2n1	-27.3%
Cc1cc(C(=O)NCc2ccnc(N3CCOCC3)c2)c(C)s1	50.6%
CC(C)CN1C(=O)C2(CCN(CC3CCOCC3)C2)c2ccccc21 (configuration not stated)	39.6%

SMILES	INHIBITION
COc1ccc(CN2CCCC(N3CCCC3)C2)cc1Cn1cncn1 (configuration not stated)	-34.2%
CCCc1cc(CNC2CCN(c3cc(C)nc(N)n3)CC2)on1	-44.2%
Cc1ccc(C)n1-c1c(C(=O)NCC(C)N(C)C)cnn1C (configuration not stated)	-93.5%
CN(C(=O)CSc1ncc[nH]1)C1CC1	-11.8%
CNc1cccc(C2CCCN(Cc3ncc[nH]3)C2)n1 (configuration not stated)	-20.8%
N#Cc1cccnc1OC1CCN(S(=O)(=O)c2c(F)cccc2F)CC1	-88.3%
Cc1cc(-n2cccn2)ccc1CN1C[C@@H](CN(C)C)[C@@H](CO)C1	51.7%
Cc1nc(COC[C@H]2CCC[C@]23CN(CC2CC2)CCO3)cs1	32.7%
COc1ccc(C2CCCN2C(=O)NCCn2ccnc2)cc1 (configuration not stated)	59.1%
Cc1noc(C)c1CC(=O)N1CCCN(C)c2ccc(Cl)cc21	-70.5%
Cc1cc(-c2cnc(N3CCCC(C)C3)nc2C(C)C)on1 (configuration not stated)	-127%
O=C(O)C1CCCN1c1nc(-c2ccc(Cl)c(Cl)c2)cc(C(F)(F)F)n1 (configuration not stated)	-8.45%
Cc1nc(C)n(CC2CCCCN2Cc2ncc(C(C)(C)C)o2)n1 (configuration not stated)	-43.5%
C=C(C)COc1cccc(C(=O)NC(C)c2nnn[nH]2)c1 (configuration not stated)	-109%
Cc1ccc(C)c(OCc2nnc(SCC3CCCN(C)C3)o2)c1 (configuration not stated)	60.3%
Cc1ccccc1-c1noc(CN2CCn3c(nnc3C3CC3)C2)n1	51.7%
CC(C)=CCN1CCN(Cc2cc(C)c(O)c(C)c2)CC1CCO (configuration not stated)	-36%
CCc1cc(N2C[C@H](C3CC3)[C@@H](N)C2)nc(N2CCOCC2)n1	-73.7%
CCNC(=O)CCC(=O)NC(Cc1ccccc1)c1sccc1C (configuration not stated)	-32.2%
CC(C)CNC(=O)C1(Cc2ccccc2-c2ccccc2)CCNC1 (configuration not stated)	52%
Cc1ccc2ncccc2c1CN1CC[C@H](N(C)C)[C@H](CCC(=O)O)C1	-3.92%
CC1(C(=O)N2CCOCC2)CN(C2CCCCC2)CCO1 (configuration not stated)	-82.9%
Cc1nc(C)n(CC2CCCN2Cc2nc3ccccc3nc2C)n1 (configuration not stated)	31.2%
CCCc1cncnc1N1CCC(NCc2ccncc2)CC1	66.1%
COc1ccc(-n2cccn2)c(CN2CCC3(CCNCC3)C2)c1	31.9%
CC(C)N1CCC(N2CCC(C(=O)N(C)C)CC2)CC1	-45.6%
